# High-throughput results from PubChem.
# Sfp inh = blocks B. subtilis Sfp PPTase activity. AID 1490. actives 3.5% (n = 310,000). Potency, µM, for the others: largest response in the series, negative = inhibition, hits mostly inhibitors. Biochemical Sfp PPTase activity, qHTS. Q9F4F7;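 note: the enzyme is Sfp with the accession as filed and its product quenches rhodamine fluorescence; potency is the fitted concentration of half-maximal effect; 0% = enzyme reaction without inhibitor and -100% = no enzyme wells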
#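 Fluorescence-quenching assay with 15 nM Sfp, 5 uM rhodamine-CoA and 12.5 uM BHQ-2-labelled ybbR peptide in pH 7.6 Hepes/MgCl2 buffer. Enzyme was pre-incubated with compound for 15 min at room temperature. Rate was taken from the 30-min fluorescence change (525/598 nm).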
# Tau fluor cs = counter-screen for tau fibril formation inhibitors | tau K18 P301L Alexa594 fluorescence, heparin fibrillization | Potency, µM (highest dose often 57.7 µM), inactives show at the top dose activity change, negative = decrease | actives 0.93% (n = 280,000); note: potency is the fitted concentration of half-maximal effect; nearly all actives have a fitted effect of over 55% in size
#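 Human tau K18 P301L (15 uM unlabeled, 0.24 uM Alexa 594-labeled) in 100 mM sodium acetate pH 7 with 20 uM heparin, 6 hr at 37 C. ThT 30 uM added, 1 hr ambient; Alexa 594 FP and total fluorescence read at 555/632 nm.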
# Coupling enz = inhibits coupling enzyme system, counter-screen for aldolase hits. coupling enzyme system counterscreen, AmpLite Red fluorescence. activity change, negative = inhibition, % at 58.2 µM, hits read low. actives 0.67% (n = 290,000); in the data active = activity change below about -30%
#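 Compounds tested against the coupling enzymes alone at 57.5 uM final; readout was AmpLite Red fluorescence (525/598 nm) after 20 min at RT.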
# KDM4E inh = blocks human JMJD2E demethylase activity; JMJD2E catalytic domain, FDH-coupled NADH fluorescence (FDH is formaldehyde dehydrogenase); Potency, µM (highest dose often 57.1 µM), for inactives: at the highest dose activity change, negative = inhibition, usual class: inhibitors; actives 1.6% (n = 230,000); AID 2147; active = well fitted inhibition curve with a large enough effect, not every such curve was filed as active; inconclusive = small, poorly fitted or top-dose-only effect, or another doubt; inactive = no such curve, though single readings can be large or run the other way;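 note: potency is the fitted concentration of half-maximal effect; 0% = wells with enzyme and -100% = buffer wells without enzyme; nearly all actives have a fitted effect of over 50% in size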
# Target sequence (B2RXH2 1-337 limits assumed): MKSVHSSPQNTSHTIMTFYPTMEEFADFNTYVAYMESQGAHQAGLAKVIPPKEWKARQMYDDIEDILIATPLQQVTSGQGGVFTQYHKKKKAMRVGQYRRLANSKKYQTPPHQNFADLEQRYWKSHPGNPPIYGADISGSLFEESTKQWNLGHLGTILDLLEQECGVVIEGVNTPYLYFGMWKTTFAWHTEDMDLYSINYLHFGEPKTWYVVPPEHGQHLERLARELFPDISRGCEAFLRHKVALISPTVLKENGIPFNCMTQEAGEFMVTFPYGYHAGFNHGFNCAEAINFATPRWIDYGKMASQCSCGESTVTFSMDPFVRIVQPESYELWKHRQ
# Tau ThT inhib = blocks human tau fibril formation measured by thioflavin T | actives 2.1% (n = 270,000) | Potency, µM (doses to about 57.4 µM), for the others: at the top dose activity, negative = inhibition, hits mostly inhibitors | P10636 | recombinant tau K18 P301L (four-repeat tau fragment), heparin-induced fibrillization, ThT fluorescence; note: potency is the fitted concentration of half-maximal effect; nearly all actives have a fitted effect of over 55% in size
# Target sequence (P10636 561-689 P618L limits assumed): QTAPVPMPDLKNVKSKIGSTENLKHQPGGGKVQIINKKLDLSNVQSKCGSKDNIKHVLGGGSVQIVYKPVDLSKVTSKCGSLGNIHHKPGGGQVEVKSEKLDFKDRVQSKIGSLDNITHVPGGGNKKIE
#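 Heparin-induced (20 uM) aggregation of recombinant human K18 P301L tau, 15 uM unlabeled with 0.24 uM labeled, pH 7 acetate buffer, 6 hr at 37 C with compound. Fibrils quantified by 30 uM ThT fluorescence after 1 hr ambient incubation.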
# Tau FP inhib = tau fibrillization inhibition (FP) | P10636 | K18 P301L tau heparin fibrillization, Alexa594 FP, 6 h | Potency, µM (highest dose often 57.7 µM), for inactives: at the top dose activity, negative = inhibition, actives largely listed as inhibitors | actives 0.39% (n = 280,000) | AID 1468; note: potency is the fitted concentration of half-maximal effect; nearly all actives have a fitted effect of over 55% in size
#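 Quantitative HTS format: compounds meet 15 uM recombinant K18 P301L tau and Alexa 594-tau tracer in 100 mM sodium acetate pH 7; 20 uM heparin triggers fibrillization at 37 C over 6 hr; FP gives the signal.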
# * = called active by the depositor; ? = inconclusive; / = not tested or not shown; [ ] = another dose, or the depositor's remark. Compounds with a hit are over-represented: about 5.3% of the library has one in this group of screens. Unless noted, calls come from the whole dose curve; as a rule, active = well fitted curve in the direction sought with a large enough effect; inconclusive = small, poorly fitted or top-dose-only effect, or another doubt; inactive = no such curve, though single readings can be large; an effect the other way counts as inactive or inconclusive. Unless noted, % is set by controls: 0 for no effect and ±100 for the full control effect.
SMILES,Sfp inh,Tau fluor cs,Coupling enz,KDM4E inh,Tau ThT inhib,Tau FP inhib
CC[n+]1ccccc1/C=C/c1ccc(N(C)C)cc1,-5%,8%,0,-13%,14µM*,3%
O=C(NCc1ccco1)c1cccc(Nc2nc3ccc(Br)cc3[nH]2)c1,18%,10µM*[quencher],-1,-3%,28µM*,?
CCOc1ccc(NC(=O)c2c(NCc3cccnc3)sc3c2CCC(C)C3)cc1 (centres undefined),/,?,/,/,16µM*,-11%
COc1cc(/C=N/n2c(-c3n[nH]c4c3CCC4)n[nH]c2=S)cc(OC)c1O,56µM*,-2%,-3,-9%,0%,-1%
C[C@@H]1C(=O)O[C@H]2C[C@@]34[C@H]5C[C@@H](C(C)(C)C)[C@]36[C@H](OC(=O)[C@H]6O)O[C@]4(C(=O)O5)[C@]21O,5%,/,3,/,/,/
Cc1ccc(C(C[N+](=O)[O-])c2c(-c3ccccc3O)[nH][nH]c2=O)cc1 (centres undefined),-10%,-22%,-6,?,18µM*,?
Cc1n[nH]c(C)c1Sc1ccccc1N=Cc1cc(Cl)cc([N+](=O)[O-])c1O,14%,-16%,-7,5%,10µM*,1%
COc1ccc(CNc2nc3c(-c4ccc(C)cc4)nnn3c3ccccc23)cc1,/,-18%,/,/,-6%,-13%
CC(C)(C)C(=O)NC(=S)Nc1sc2c(c1C#N)CCCCC2,45µM*,-19%,2,-1%,?,-11%
CCCc1cc(=O)[nH]c(SC(CC)C(=O)Nc2ccccc2C#N)n1 (centres undefined),20%,-2%,0,2%,-5%,-2%
CC(C)c1ccc(NC(=S)Nc2ccc3cn[nH]c3c2)cc1,10%,-25%,-13,?,?,3%
O=C(CSc1ccccc1F)NC(=O)NCc1ccco1,45µM*,-2%,4,-6%,-9%,8%
CCCc1ccc(Oc2cn[nH]c2-c2ccc(O)c(C)c2O)cc1,21%,14µM*[quencher],-2,-3%,25µM*,-6%
O=C(OCc1csc(Nc2ccccc2)n1)c1ccc(Cl)cc1,-9%,13µM*[quencher],-1,0%,?,?
O=C(NN=C1C2CC3CC1CC(Cl)(C3)C2)c1ccccn1,7.9µM*,-6%,-1,11%,-14%,-4%
O=C(c1ccco1)N1CCC2(CCN(Cc3ccncc3)CC2)CC1,11%,/,-1,/,/,/
CCCCC1=CC2=CC(=O)C(C)(OC(=O)CC)C(=O)C2=CN1c1ccc(OC)cc1 (centres undefined),3%,-6%[11.6 µM],-6,?,?,-7%[11.6 µM]
CC(C)N(Cc1cc2ccccc2[nH]c1=O)C(=O)c1ccco1,50µM*,5%,-2,?,-4%,5%
N#CC1=C(SCc2ccccc2)NC(=O)CC1c1ccccc1 (centres undefined),-6%,-13%,1,4%,-7%,-4%
O=C(O)C1Nc2c(C(F)(F)F)ccc(Cl)c2C2C=CCC12 (centres undefined),?,/,2,/,/,/
CCOC(=O)c1c(NC(=O)Cc2cccs2)sc(C)c1C,20µM*,-22%,4,-11%,?,-1%
O=S(=O)(c1ccc(Br)cc1)c1nnn2c1nc(Nc1cccc(C(F)(F)F)c1)c1sccc12,/,-26%,/,/,10%,?
c1ccc2c(c1)OCC(c1nnc3n1-c1ccccc1SC3)O2 (centres undefined),7%,0%,-2,1%,-6%,0%
CCc1ccc(N2C(=O)N(CC(=O)C(C)(C)C)c3ccccc3S2(=O)=O)cc1,/,-21%,/,/,7%,-7%
CCOc1ccc(C(=O)Nc2ccc3oc(-c4ccc5ccccc5c4)nc3c2)cc1,/,-10%,/,/,?,-8%
O=c1c2ccccc2nc(-c2ccc(Cl)cc2)n1CCCOc1ccccc1F,/,-20%,/,/,-2%,?
